Active and inactive are the calls of the source. Calls follow the shape of the dose curve; as a rule, active = well fitted inhibition curve with a large enough effect; inconclusive = small, poorly fitted or top-dose-only effect; inactive = flat fitted curve, though single readings scatter.
Potency is read from the fitted curve at half-maximal effect.

The target in this assay is Luciferin 4-monooxygenase (Photinus pyralis) (UniProt P08659). In words: Primary firefly luciferase (FLuc) qHTS assay for identification of artifact compounds. (AID 1845220). Also: nearly all actives have a fitted effect of over 60% in size. The settings on record: purified firefly luciferase, luminescence, 5 min; series mostly up to 54.1 µM; activity change, negative = inhibition: at the top concentration. From the text:
PI: Alexander Tropsha Ph.D.
UNC Eshelman School of Pharmacy
University of North Carolina, Chapel Hill, North Carolina
Hits from high-throughput screening (HTS) of chemical libraries are often false positives due to their interference with the assay detection technology. In response to this problem, we generated the largest publicly available library of chemical liabilities and developed a free webtool to predict HTS artifacts, both of which are described herein. More specifically, we generated, curated, and integrated HTS datasets for thiol reactivity, redox activity, and luciferase (firefly and nano) activity. Using these curated datasets, we developed and validated several Quantitative Structure-Interference Relationship (QSIR) models to predict nuisance behavior. […] These models were employed for virtual profiling of the National Center for Advancing Translational Science's (NCATS) in-house library, and 256 compounds for each assay were selected for the experimental validation of nuisance behavior. The BA for these external predictions ranged from 58 to 78% for compounds within the applicability domains of the models. […] The models developed in this study, along with aggregation models previously developed by our group (SCAM Detective) were implemented in "Liability Predictor," an online tool which may be used as part of chemical library design or for triaging HTS hits. Both the models and the curated datasets are publicly available at https://liability.mml.unc.edu/.
SEQUENCE No. (e.g., 1, 2, 3, etc.); […] (e.g., Cells, Incubation, Reagent, etc.); VALUE; DESCRIPTION.
1; Reagent; 3 uL; Luciferase substrate mixture.
2; Compounds and control; 16 nL; Kalypsis pin tool (Wako USA) equipped with a 1536-well pin head.
4; Reagent; 1 uL; Luciferase enzyme.
6; Detection; Luminescence, ViewLux microplate reader.
NOTES (numbers refer to Sequence numbers above)
1. 3 uL of luciferase substrate mixture containing D-luciferin and ATP (final concentrations of 10 uM and 10 uM, respectively) in assay buffer (10 mM Mg-acetate, 0.01% Tween-20, 0.05% bovine serum albumin, 50 mM Tris acetate, pH 7.6) was dispensed into all wells of a 1536-well assay plate (solid-bottom white plate; Greiner Bio One, Monroe, NC).
2. A Wako Pin-tool (Wako Automation, Richmond, VA) was used to transfer 16 nL of compounds (consisting of 7-plates in qHTS format, final concentration range 18.3 nM to 114 uM) or control PTC124 (final concentration range 1.22 nM to 40 uM).
3. 15 min. incubation at room temperature protected from light.
4. 1 uL of luciferase enzyme (final concentration 10 nM, Photinus pyralis luciferase) or buffer was dispensed for a final assay volume of 4 uL.
5. Plates were centrifuged (121xg, 15 seconds) and incubated for 5 minutes.
6. Samples were read for luminescence on a ViewLux CCD imager (PerkinElmer). Data were normalized to no-enzyme (0% activity) and no-inhibitor (DMSO; 100%) controls and the resulting percent inhibition data were fitted to a 4-parameter Hill equation using NCATS in-house software.
A general note: In qHTS, concentration-response curves come from the screen itself.
As to `O=C(c1ccccn1)N(Cc1cccs1)C1(C(=O)NC2CCCCC2)CCCCC1`, the “activity change, negative = inhibition” value was 3.67% (inactive).
Turning to `Cc1[nH]c(/C=C2\C(=O)Nc3cc(-c4ccccc4)ccc32)c(C)c1CCC(=O)O`, the Potency was 6.01 µM (active).
On to `C=C1C(=O)OC2/C=C(\C)CC/C=C(\C)CC(OC(C)=O)C12` (stereo not given), for which the “activity change, negative = inhibition” value is -5.04% (inactive).
`CC[C@@H](Nc1c(Nc2cccc(C(=O)N(C)C)c2O)c(=O)c1=O)c1cc(C(C)C)co1`: the result was inactive.
In the case of `FC(F)(F)c1ccccc1-c1cc(C(F)(F)F)c2nc(C3=NOC4(CCCCC4)C3)[nH]c2c1`, the “activity change, negative = inhibition” value is -10.4% (inactive).
With `CC(CCC1(O)OC2CC3C4CC=C5C[C@@H](O[C@@H]6O[C@H](CO)[C@@H](O[C@@H]7O[C@@H](C)[C@H](O)[C@@H](O)[C@H]7O)[C@H](O)[C@H]6O[C@@H]6O[C@@H](C)[C@H](O)[C@@H](O)[C@H]6O)CC[C@]5(C)C4CC[C@]3(C)[C@@]2(O)[C@@H]1C)CO[C@@H]1O[C@H](CO)[C@@H](O)[C@H](O)[C@H]1O` (stereo not given in full), the outcome is “inactive [at 11.6 µM]”.
Same read-out and setting: under `O=C(NCCCN1CCC2(CC1)OCc1ccccc12)[C@H]1CCCN1Cc1ccccc1` stands “inactive”.
Regarding `C=C1CCC2C(C)(C(=O)O)CCCC2(C)C1CCC1=CCOC1=O` (stereo not given), the “activity change, negative = inhibition” value is 0.982% (inactive).
For `CC1(C)CC[C@]2(C(=O)O)CC[C@]3(C)C(=CCC4[C@@]5(C)C[C@@H](O)[C@H](O)[C@@](C)(CO)C5CC[C@]43C)[C@@H]2[C@@H]1O` (stereo not given in full), the “activity change, negative = inhibition” value is 0.792% [at 25.7 µM] (inactive).
Regarding `CC(=O)O[C@@H]1[C@H](O[C@@H]2O[C@@H](CO)[C@H](O)[C@H]2O)[C@@H](O[C@@H]2O[C@@H](C)[C@H](O[C@@H]3OC[C@@H](O)[C@H](O)[C@H]3O)[C@@H](O)[C@H]2O)[C@H](OC(=O)[C@]23CCC(C)(C)C[C@H]2C2=CCC4[C@@]5(C)CC[C@H](O[C@@H]6O[C@H](C(=O)O)[C@@H](O)[C@H](O)[C@H]6O[C@@H]6O[C@H](CO)[C@H](O)[C@H](O)[C@H]6O)[C@@](C)(C=O)C5CC[C@@]4(C)[C@]2(C)C[C@H]3O)O[C@@H]1C` (stereo not given in full), the outcome was “inactive [at 11.6 µM]”.
Turning to `O=C1COC2(CCN(S(=O)(=O)c3ccc(-c4ccc5cccnc5c4)cc3)CC2)CN1C1CC1`, the call was inactive.
Turning to `Cc1ccc(NC(=O)C(C)C)cc1C1CCN(Cc2ccc(Oc3ccc(F)c(F)c3)cc2)CC1`, the result was inactive.
As for `CC(C)NC(=O)COc1cccc(-c2nc(Nc3ccc4[nH]ncc4c3)c3ccccc3n2)c1`, the “activity change, negative = inhibition” value was -0.471% (inactive).
`CC(=O)OC[C@]12[C@H](OC(C)=O)C(=O)[C@@H]3[C@@H](O)[C@@]14O[C@@]3(C)COC(=O)c1cccnc1[C@@H](C)[C@H](C)C(=O)O[C@@H]([C@H](O)[C@@H]2OC(C)=O)[C@]4(C)O`: the “activity change, negative = inhibition” value was -8.57% [at 25.7 µM] (inactive).
In the case of `COc1ccc(-c2cnc3c(-c4cccc5ncccc45)cnn3c2)cc1`, the “activity change, negative = inhibition” value was -4.83% (inactive).
Regarding `C=C[C@H](/C=C\c1ccc(O)cc1)c1ccc(O)cc1`, the molecule was called inactive.
Turning to `C=C1C(=O)OC2C=C(C)CC/C=C(\CO)CC(O)C12` (stereo not given), the call was inactive.
Consider `CC1(C)CC[C@]23CO[C@@]4(CCC5[C@@]6(C)CC[C@H](O[C@@H]7OC[C@H](O[C@@H]8O[C@H](CO)[C@@H](O)[C@H](O)[C@H]8O[C@@H]8OC[C@@H](O)[C@H](O)[C@H]8O)[C@H](O)[C@H]7O)[C@@](C)(CO)C6CC[C@@]5(C)[C@]4(C)CC2=O)[C@@H]3C1` (stereo not given in full), for which the outcome was “inactive [at 11.6 µM]”.
`C/C=C/C=C/C=C/C(=O)O[C@@H]1C=C(CO)C(O)(C(=O)OC)[C@@]2(C)CCCC(C)(C)C12` (stereo not given in full): the “activity change, negative = inhibition” value was -0.205% [at 25.7 µM] (inactive).
Take `C/C=C(\C)C(=O)O[C@H]1C=CC(=O)O[C@H]1/C=C/[C@@H](O)[C@H](C)O`: the call was inactive.
The same measure, in the same setting: the result for `O=C(NCCN1CCN(c2cccc3ccc(O)cc23)CC1)c1ccc(F)cc1` reads “inactive”.
With `CCC(C)(OC(C)=O)C(=O)O[C@H]1[C@H](OC(C)=O)[C@]2(CO)[C@H](O)[C@H](O)[C@]3(C)C(=CCC4[C@@]5(C)CC[C@H](O[C@@H]6O[C@H](C(=O)O)[C@@H](O)[C@H](O[C@@H]7OC[C@H](O)[C@H](O[C@@H]8OC[C@H](O)[C@H](O)[C@H]8O)[C@H]7O)[C@H]6O[C@@H]6O[C@H](CO)[C@@H](O)[C@H](O)[C@H]6O)C(C)(C)C5CC[C@]43C)[C@@H]2CC1(C)C` (stereo not given in full), the activity change, negative = inhibition is -11% [at 11.6 µM] (inactive).
Consider `COc1ccc([C@H]2OC[C@H]3O[C@@H](O[C@H]4[C@@H]2NC[C@@H]4O)[C@H](O)[C@H]3O)cc1`, for which the “activity change, negative = inhibition” value was -1.45% (inactive).
Regarding `CCN(Cc1ccccc1)C(=O)Cn1c(=O)n(C)c2cnc(-c3ccccc3)nc21`, the “activity change, negative = inhibition” value is 1.62% (inactive).
Take `Nc1ncnc2c1nc(Cl)n2C1OC2COP(=O)(O)OC2C1O` (stereo not given): the outcome was inactive.
Consider `COc1cc(OC)c2c(=O)[nH]c(-c3cc(C)c(OCCO)c(C)c3)nc2c1`, for which the Potency is 15.1 µM (active).
As for `CC1CCC(=O)CC(SCC(O)C(=O)O)CCC(=O)O1` (stereo not given), the “activity change, negative = inhibition” value was 1.68% (inactive).
As for `CN[C@@H]1[C@H](O[C@H]2[C@H](O[C@@H]3[C@@H](O)[C@H](O)[C@@H](N=C(N)N)[C@H](O)[C@H]3N=C(N)N)O[C@@H](C)[C@]2(O)CO)O[C@@H](CO)[C@H](O)[C@H]1O`, the call was inactive.
With `CCc1cc(C(N)=O)ccc1-n1nc(C(C)C)c2c(-n3cnc(-c4cnn(C)c4)c3)ccnc21`, the “activity change, negative = inhibition” value is 1.54% (inactive).
For the molecule `C[C@@H]1CC[C@@]23CC[C@]4(C)[C@@](C=CC5[C@@]6(C)CC[C@H](O)C(C)(C)C6CC[C@]54C)(OC2=O)C3[C@H]1C` (stereo not given in full), the “outcome” value was “inactive [at 25.7 µM]”.
As to `O=C(NCCCNC(=O)c1ccc[nH]c1=O)c1cc(-c2ccccc2)on1`, the result was inactive.
On to `CC(=O)N[C@H]1[C@H](O[C@H]2CC[C@@]3(C)C(CC[C@]4(C)C3CC=C3C5CC(C)(C)CC[C@]5(C(=O)O)C(O)C[C@]34C)C2(C)C)O[C@H](CO[C@@H]2O[C@H](C)[C@H](O)[C@H](O)[C@H]2O[C@@H]2OC[C@@H](O)[C@H](O)[C@H]2O)[C@@H](O)[C@@H]1O` (stereo not given in full), for which the activity change, negative = inhibition was -2.09% [at 11.6 µM] (inactive).
Turning to `OC(CC1c2ccccc2-c2cncn21)C1CCCCC1` (stereo not given), the “activity change, negative = inhibition” value is -7.86% (inactive).
For `O=C(NCc1cccs1)c1cc2nc(-c3ccco3)cc(C(F)(F)Cl)n2n1`, the “activity change, negative = inhibition” value is -8.55% (inactive).
For `Cc1cc(N2CCOCC2)ccc1Nc1nc(NC2CCCCC2)c2[nH]cnc2n1`, the molecule was classed as inactive.
As to `Cc1cc2c(F)c(Oc3ncnn4cc(OCC(C)OC(=O)C(C)N)c(C)c34)ccc2[nH]1` (stereo not given), the result was inactive.
`COc1cc2c(cc1-c1c(C)noc1C)ncc1[nH]c(=O)n(C(C)c3ccccn3)c12` (stereo not given): the “activity change, negative = inhibition” value was 4.7% (inactive).
As to `COc1c(CCC(=O)O)cccc1O[C@@H]1O[C@H](CO)[C@@H](O)[C@H](O)[C@H]1O`, the “activity change, negative = inhibition” value is 3.78% (inactive).
For the molecule `Cc1cc2c(N3CCCC3)nc(N3CCCC3)nc2n1C`, the molecule was called inactive.
Consider `O=C(Nc1cnc(Cl)nc1)c1ccc(F)c(F)c1`, for which the outcome was inactive.

The record behind these values is PubChem BioAssay (NCATS).
